# Values joined by “and” are separate entries in the source; they are usually repeats but may differ in a detail not shown here. Equal entries are not always repeated. Screen size: about 360,000 compounds; about 11,000 (3.1%) were called active. Rule as the data show it: active = activity change below about -30%; inactive = the rest. The list comes from a sample in which actives are over-represented; it also holds similar structures and randomly drawn compounds. More than one record can exist for a structure, and the calls need not agree.
# Target: D(1A) dopamine receptor (Homo sapiens) (UniProt P21728)
# Sequence (P21728 whole entry, looked up): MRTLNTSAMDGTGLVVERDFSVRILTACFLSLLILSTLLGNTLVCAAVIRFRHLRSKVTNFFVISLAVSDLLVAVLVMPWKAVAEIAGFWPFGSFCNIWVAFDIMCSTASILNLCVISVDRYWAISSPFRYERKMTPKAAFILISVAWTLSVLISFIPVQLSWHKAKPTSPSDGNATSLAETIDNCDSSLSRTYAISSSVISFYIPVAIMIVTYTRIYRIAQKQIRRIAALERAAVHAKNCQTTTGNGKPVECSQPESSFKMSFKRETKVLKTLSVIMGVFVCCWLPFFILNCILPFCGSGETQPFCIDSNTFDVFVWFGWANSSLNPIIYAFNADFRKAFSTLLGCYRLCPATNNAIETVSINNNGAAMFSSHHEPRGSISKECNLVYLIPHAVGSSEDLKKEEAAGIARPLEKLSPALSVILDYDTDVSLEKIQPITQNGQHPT
# Experiment: Antagonist of Human D 1 Dopamine Receptor: qHTS
# Settings: HEK293 TREx D1 cells, calcium flux, dopamine EC80; at 10 µM; stronger effect = lower value
# Excerpt: Dopamine receptors (DARs) are involved in the etiology and/or therapy of a number of neuropsychiatric and endocrine disorders. For instance, all receptor-based antiparkinsonian drugs work via stimulating the […] DAR subtype whereas all FDA-approved antipsychotic agents are antagonists of this receptor. […] There are three different types of allosteric modulators that we are seeking, two of which will stimulate or augment receptor signaling, allosteric agonists and potentiators, while the third, allosteric antagonists, will attenuate receptor signaling. The present primary screening assay measures compound antagonism after an EC80 addition of dopamine by tracking calcium flux in a […], inducible Hek293 Trex D1 cell line. NIH Chemical Genomics Center [NCGC] NIH Molecular Libraries Probe Centers Network [MLPCN] MLPCN Grant: NS064831-01 Assay Submitter (PI): David Sibley
# Freshly passaged cells are plated in 1536 well black, clear bottom plates at a density of 4000 cells/well in 3 ul of complete media containing 1x tetracycline inducer. After an overnight incubation at 30 C in 5% CO2, cells are loaded with 2 ul of the no wash Calcium Assay Kit (ABD Bioquest) and incubated at room temperature for 30 to 90 minutes. Agonist read: A 10 cycle (1 second/cycle) baseline measurement is taken and then the FDSS online 1536 pintool delivers 23 nl of compound library (as well as dopamine controls) to the plate. The plate is measured for kinetically at 1 cycle/sec for 180 seconds. Following the 180 second read, 1 ul of an EC80 (negative modulation assay) is delivered by an onboard pipette head. Measurements are taken kinetically for an additional 180 seconds.
# % is scaled to controls: 0 for no effect and ±100 for the full control effect.
row,Structure (SMILES),"activity change, negative = inhibition"
1,CN(C)c1ccc(C=NCCc2ccc(S(N)(=O)=O)cc2)cc1,0.508% (inactive)
2,Cc1ccc(C(=O)OCC(=O)NCc2cc(C)c(O)c(C)c2)cc1S(=O)(=O)N1CCCCC1,-93.9% (active)
3,Cc1cc(N2CCN(c3cccc(C(F)(F)F)c3)CC2)n2nc(-c3ccccc3)nc2n1,23.9% (inactive)
4,COc1ccc(-n2c(SCC(N)=O)nc3c(oc4ccccc43)c2=O)cc1,10.8% (inactive)
5,CCOc1cc(C)c(Cl)cc1S(=O)(=O)n1nnc2ccccc21,-41.9% (active)
6,O=C(Cc1ccc(Cl)cc1)NCc1nc(-c2ccccc2)no1,-12.9% (inactive)
7,O=C(NCCc1ccc(Cl)cc1)c1ccc2nc(CCc3ccccc3)oc2c1,-1.03% (inactive)
8,Cc1ccc(C)c(N2CCN(C(=O)C3CCC(CNS(=O)(=O)c4cccs4)CC3)CC2)c1 (stereo not given),16.1% (inactive)
9,CCOC(=O)c1cc(NC(=O)c2ccc(Cl)cc2)c(=O)oc1-c1ccccc1,-34.6% (active)
10,CCC(=O)N1CCc2cc(Br)cc(S(=O)(=O)Nc3ccc(C)cc3C)c21,2.58% (inactive)
11,O=S(=O)(c1cccc(-c2nnc3n2CCCCC3)c1)N1CCOCC1,2.28% (inactive)
12,CC(C)(C)OC(=O)N1CCC(c2c(C(=O)Nc3ccc4c(c3)OCO4)cnn2-c2ccccc2)CC1,1.48% (inactive)
13,CCOC(=O)C1CCC(CN(Cc2ccc(OC)cc2)S(=O)(=O)c2ccc(F)c(C(=O)Nc3cc(C)ccc3C)c2)CC1 (stereo not given),15.6% (inactive)
14,CCC1CCCCN1S(=O)(=O)c1ccc(NC(=O)c2cc(=O)c3ccccc3o2)cc1 (stereo not given),-15.6% (inactive)
15,Cc1ccc2nc(NC(=O)C3CCN(S(=O)(=O)c4ccc5c(c4)oc(=O)n5C)CC3)sc2c1,-9.2% (inactive)
16,Cc1cccc(CC(=O)Nc2cccc(-c3cn4cccnc4n3)c2)c1,-7.29% (inactive)
17,Cc1ccccc1OCc1nc2c3cnn(-c4ccccc4F)c3ncn2n1,3.88% (inactive)
18,C=C1c2c(Cl)ccc(O)c2C(O)=C2C(=O)[C@]3(O)C(O)=C(C(N)=O)C(=O)[C@@H](N(C)C)[C@@H]3[C@@H](O)C12 (stereo not given in full),-4.29% (inactive)
19,O=C(Cc1ccc(F)cc1)N1CCN=C1SCc1cccc([N+](=O)[O-])c1,-1.86% (inactive)
20,O=C(COc1ccccc1F)NNC(=O)c1ccc(N2CCCCC2)c([N+](=O)[O-])c1,-3.15% (inactive)
21,Cc1ccc(C(=O)Cc2nnc(C)s2)cc1,7.19% (inactive)
22,Cc1cc(Nc2ccccc2)n(C(=O)c2ccc(N)cc2)n1,-35.8% (active)

row,Structure (SMILES),"activity change, negative = inhibition"
1,CN(Cc1ccccc1)c1ccc(-c2nc(-c3ccccc3)no2)cc1[N+](=O)[O-],-53.5% (active)
2,COCCNC(=O)c1ccc2c(c1)N(Cc1cccc(Cl)c1)C(=O)c1ccccc1S2(=O)=O,5.66% (inactive)
3,CC(C)Cn1c(=O)c2ccccc2n2c(CCC(=O)N3CCN(c4cccc(Cl)c4)CC3)nnc12,-9.12% (inactive)
4,Cn1nnnc1Sc1ncnc2scc(-c3ccccc3[N+](=O)[O-])c12,-0.145% (inactive)
5,CCc1ccc(CNC(=O)c2ccc(CS(=O)c3ccc(Br)cc3)o2)cc1 (stereo not given),6.94% (inactive)
6,CCc1ccc(S(=O)(=O)n2ccnc2)cc1,-16.9% (inactive)
7,CC(=O)Nc1cccc(C(=O)OCC(=O)c2ccc3c(c2)OCO3)c1,-0.144% (inactive)
8,C=Cc1ccc(Cn2c(C(=O)OC)cc3sc(C)cc32)cc1,21.5% (inactive)
9,COc1cc(NC(=O)CCn2nc(C)cc2C)cc(OC)c1OC,34.5% (inactive)
10,Cc1ccc(C)c(N2CCN(C(=O)Cn3nc(C)c4sc5ccccc5c4c3=O)CC2)c1,5.73% (inactive)
11,O=C(Nc1ccc(OC(F)(F)F)cc1)C1CCCN(S(=O)(=O)c2ccc(Br)s2)C1 (stereo not given),-19.1% (inactive)
12,Cc1n[nH]c(C)c1S(=O)(=O)N1CCCC(C(=O)Nc2ccc(Br)cc2)C1 (stereo not given),2.22% (inactive) and -57.1% (active)
13,COc1cccc(-n2c(=O)c3c(C)c(C(=O)N(C)C)sc3n(Cc3cccc(C)c3)c2=O)c1,4.64% (inactive)
14,CCn1cc(CN2CCC(C(=O)Nc3cccc(-c4cccc(Cl)c4)c3)CC2)cn1,-38.6% (active)
15,O=C(COc1ccc(Cl)cc1)Nc1ccc(-c2nc3cc(Cl)ccc3o2)c(O)c1,3.9% (inactive)
16,CCOC(=O)N1CCc2c(sc3c2c(=O)n(-c2ccc(CC)cc2)c(=O)n3C)C1,5.44% (inactive)
17,Cn1cnc([N+](=O)[O-])c1Sc1ccccc1,1.72% (inactive)
18,COc1cc(C(=O)OCc2ccc([N+](=O)[O-])cc2)cc(OC)c1OC,-36.8% (active)
19,S=C(NN=C1CCN(Cc2ccccc2)CC1)NC1CCCCC1,2.36% (inactive)
20,Cc1ccccc1NC(=O)Cn1cc(C(=O)c2cccs2)c2ccccc21,-14.9% (inactive)
21,O=C(COC(=O)Cc1c[nH]c2ccccc12)NCCc1ccccc1,-2.05% (inactive)
22,CC(=O)Nc1c(C)nn(-c2ccccc2)c1N1CCC(C(=O)Nc2cc(Cl)ccc2C)CC1,-18.9% (inactive)

row,Structure (SMILES),"activity change, negative = inhibition"
1,O=C(CSC1=Nc2ccccc2C2=NC(c3ccccc3)C(=O)N12)NCC1CCCO1 (stereo not given),-47% (active)
2,CCc1ccc(C2CC(=O)c3c([nH]c(C(=O)OCc4ccc(C)cc4)c3C)C2)cc1 (stereo not given),-10.1% (inactive)
3,COc1ccc(NC(=O)Nc2cccc(-c3noc(C)n3)c2)cc1,8.89% (inactive)
4,Cc1c(Cl)cccc1NC(=O)C1CCCN(c2ncnc3onc(C)c23)C1 (stereo not given),-3.12% (inactive)
5,CCS(=O)(=O)N1CCc2cc(C(=O)NCc3ccc(OC)cc3)ccc21,1.59% (inactive)
6,COc1ccc(CNC(=O)c2cc3c(=O)[nH]c4ccc(C)cc4c3s2)c(OC)c1,1.68% (inactive)
7,FC(F)(F)Oc1ccc(NC(=S)NCc2ccccc2)cc1,-19.3% (inactive)
8,CCc1ccc(C2C(C(=O)Nc3ccccc3)=C(C)Nc3c(C(=O)Nc4ccc(C)cc4)cnn32)cc1 (stereo not given),-24.1% (inactive)
9,Cc1ccc(Nc2c(-c3ccc(Cl)cc3)nc3sccn23)c(C)c1,-21.4% (inactive)
10,COc1ccccc1NC(=O)[C@H](COCc1ccccc1)NC(=O)OC(C)(C)C,-13.2% (inactive)
11,CCc1nc2ccc(C(=O)N3CCN(c4cc(Cl)ccc4C)CC3)cc2nc1CC,4.25% (inactive)
12,O=C(NCc1ccco1)/C(=C/c1cccc([N+](=O)[O-])c1)NC(=O)c1ccco1,-9.94% (inactive)
13,O=C(NCCC1=CCCCC1)c1ccc2c(c1)N(Cc1ccccc1F)C(=O)c1ccccc1S2(=O)=O,-12.5% (inactive)
14,COc1cccc(COC(=O)C2CCN(S(=O)(=O)c3ccc(Cl)cc3)CC2)c1OC,-32.8% (active)
15,COc1ccccc1C1C(C(=O)N2CCCCC2)=C(C)Nc2nc3ccccc3n21 (stereo not given),3.49% (inactive)
16,O=C(CCC(=O)N1CC2CCCN2c2ccccc21)NCc1ccccc1Cl (stereo not given),-15.4% (inactive)
17,O=C(CN1C(=O)COc2ccccc21)Nc1ccc(F)cc1,4.15% (inactive)
18,O=C(NCCNc1ccc([N+](=O)[O-])cc1Cl)c1ccccc1F,-1.54% (inactive)
19,CCC(NC(=O)c1cc(COc2ccc(F)c(F)c2)on1)c1ccncc1 (stereo not given),-27.1% (inactive)
20,CCOc1ccc(-c2noc(CCC(=O)NC3CCCC3)n2)cc1OC,5.22% (inactive)
21,O=C1CSc2ccc(S(=O)(=O)NCc3ccccc3)cc2N1,-44.7% (active)
22,Cc1ccc(C(=O)Nc2ccc(OCc3cc(=O)n4c5c(sc4n3)CCCC5)cc2)cc1,-13.4% (inactive)

row,Structure (SMILES),"activity change, negative = inhibition"
1,CC(C)Cc1nnc(NC(=O)CCC(=O)Nc2ccc3cn[nH]c3c2)s1,-55.6% (active)
2,CSc1ccc(C2C(C(=O)Nc3ccccc3)=C(C)Nc3nc4ccccc4n32)cc1 (stereo not given),3.8% (inactive)
3,COc1ccccc1NC(=O)c1cc(S(=O)(=O)NCCc2ccccc2)ccc1F,-14.3% (inactive)
4,COc1ccc(CCNC(=O)c2cnc3sc(N4CCCCCC4)nn3c2=O)cc1OC,-6.51% (inactive)
5,Cc1ccc(S(=O)(=O)c2nnn3c2nc(N2CCN(c4ccccn4)CC2)c2ccccc23)cc1,-20.2% (inactive)
6,COc1ccc(C(=O)N2CCC(c3nc4ccccc4o3)CC2)cc1,4.96% (inactive)
7,COc1cccc(N2CCN(S(=O)(=O)c3cc(Br)cc4c3N(C(=O)C3CC3)CC4)CC2)c1,-4.38% (inactive)
8,COc1ccc([C@@H]2[C@@H]3C(=O)N(C(C)(C)C)C(=O)[C@@H]3[C@]3(Cc4ccccc4)C(=O)N(c4cccc(Br)c4)C(=O)N23)cc1,-34.9% (active)
9,Cc1cccc(Cn2c(SCc3ccc(C(=O)N4CCC(C)CC4)cc3)nc3ccncc32)c1,-18.5% (inactive)
10,OCCC1CN(Cc2ccc(Oc3ncccn3)cc2)CCN1CCc1ccccc1 (stereo not given),-6.31% (inactive)
11,O=C(CC1Oc2ccc(Cl)cc2NC1=O)NCc1ccccc1 (stereo not given),-13.4% (inactive)
12,COc1cc(NC(=O)c2ccc(-c3csc(C)n3)cc2)c(OC)cc1Cl,-3.88% (inactive)
13,Oc1c(C(c2ccccn2)N2CCOCC2)ccc2cccnc12 (stereo not given),-33.9% (active)
14,Cc1nn(Cc2ccc(C(=O)N3N=C(C(F)F)CC3(O)C(F)F)cc2)c(C)c1[N+](=O)[O-] (stereo not given),-31.2% (active)
15,CCOc1ccc(NC(=O)N(CC(C)C)CC(C)C)cc1,-10.6% (inactive)
16,CC(C)CCN(C(=O)Nc1ccc(Cl)c(Cl)c1)C(C)c1cccs1 (stereo not given),-22.4% (inactive)
17,CCOC(=O)c1cccc(NC(=O)Cn2cnc3nc4c(cc3c2=O)CCCC4)c1,17.9% (inactive)
18,CCN(CC)CCC(c1cc(OC)c(OC)c(OC)c1)c1c(OC)cc(OC)c2c(-c3ccccc3)cc(=O)oc12 (stereo not given),18.1% (inactive)
19,Cc1ccc(-c2nc3ccccn3c2Nc2c(C)cccc2C)o1,-2.58% (inactive)

# Reference: PubChem BioAssay AID504652 (National Center for Advancing Translational Sciences (NCATS), 2011)
